Results taken from PubChem BioAssay.
Active and inactive are the calls of the source.

How the values were obtained:
[1] = compound effects on lung adenocarcinoma cell viability – A549, calcein-AM fluorescence, 48 h, basal, profiling panel (AID 1162); conditions: higher = more signal
[2] = compound effects on differentiated 3T3-L1 adipocyte viability – cell-based, 3T3-L1 adipocytes, calcein-AM fluorescence, 48 h, basal, profiling panel (AID 1163); conditions: 3T3-L1 adipocytes viability, higher = more signal
[3] = compound effects on hepatocellular carcinoma cell viability – HepG2, calcein-AM fluorescence, 48 h, basal, profiling panel (AID 1164); conditions: higher = more signal
[4] = compound effects on multiple myeloma cell viability – MM1S, calcein-AM fluorescence, 48 h, basal, profiling panel (AID 1165); conditions: higher = more signal
[5] = calcein-AM signal in unstimulated myeloma cells – cell-based, calcein-AM fluorescence, 48 h, PK04 Diversity Set, profiling panel (AID 1166); conditions: RPMI8226 myeloma viability, higher = more signal;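 also: cells grown under basal conditions without added stimulus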
[6] = JC-1 mitochondrial signal, unstimulated HepG2 cells – cell-based, JC-1 fluorescence, 24 h, 100 nL compound, profiling panel (AID 1167); conditions: HepG2 mitochondrial potential, higher = more signal
[7] = JC-1 mitochondrial signal, unstimulated adipocytes – cell-based, JC-1 fluorescence, 3T3-L1 adipocytes, 24 h, 100 nL compound, profiling panel (AID 1168); conditions: JC-1 mitochondrial fluorescence, higher = more signal, called active from +8 up or from −8 down
[8] = JC-1 mitochondrial signal, unstimulated myeloma cells – cell-based, JC-1 fluorescence, RPMI8226, 24 h, 100 nL compound, profiling panel (AID 1169); conditions: JC-1 mitochondrial potential fluorescence, higher = more signal
[9] = JC-1 mitochondrial signal, unstimulated MM1S myeloma – cell-based, JC-1 fluorescence, 24 h, 100 nL compound, profiling panel (AID 1170); conditions: MM1S mitochondrial potential, higher = more signal
[10] = resazurin metabolic signal in A549 cells – cell-based, resazurin fluorescence, 24 h, PK04 Diversity Set, profiling panel (AID 1171); conditions: A549 viability, higher = more signal, called active from +8 up or from −8 down
Also: test concentration not given here.

Compound | z-score [1] | z-score [2] | z-score [3] | z-score [4] | z-score [5] | z-score [6] | z-score [7] | z-score [8] | z-score [9] | z-score [10]
COc1cc2c(cc1OC)CN(C(=O)[C@@H]1[C@H]3C(=O)O[C@H](c4ccccc4)[C@H](c4ccccc4)N3[C@H](c3ccc(O)cc3)[C@@]13C(=O)Nc1ccc(C#CC4=CCCCC4)cc13)CC2 | 0.434 | 0.641 | 0.618 | -0.126 | -1.58 | -0.948 | 0.165 (inactive) | -0.733 | 0.328 | 0.175 (inactive)
CC(C)C[C@@H]1NC(=O)[C@H]2C[C@@H](C(=O)O)[C@@H](c3cccc(OCCO)c3)N2C1=O | -0.218 | -0.234 | -0.072 | -1.36 | -0.0757 | 0.664 | -0.115 (inactive) | -0.0946 | -0.449 | 0.668 (inactive)
CC(C)N1C(=O)[C@@]2(Cc3ccccc31)c1ccccc1C(=O)N(Cc1ccccc1C(F)(F)F)[C@H]2c1ccc(CO)cc1 | -0.262 | 0.523 | 0.133 | -0.895 | -1.27 | -0.77 | 0.109 (inactive) | 0.0301 | 1.03 | 0.752 (inactive)
O=C1c2ccccc2[C@](Cc2ccccc2I)(C(=O)NCCN2CCOCC2)[C@H](c2ccc(CO)cc2)N1Cc1ccccc1C(F)(F)F | 0.368 | 0.469 | -0.103 | -1.98 | -2.7 | 1.5 | 0.0392 (inactive) | -0.876 | -0.601 | -0.577 (inactive)
Cc1cccc([C@H]2C[C@H]3C(Br)=C[C@@]2(CO)C(=O)[C@]32CO2)c1 | -0.602 | 0.0875 | -0.729 | -2.43 | -0.551 | -2.11 | -0.0495 (inactive) | -0.0551 | -0.876 | 0.393 (inactive)
CCCN1C(=O)[C@@]2(c3ccc([N+](=O)[O-])cc3)CC(=O)N(C3CCCCC3)[C@@H]2c2ccc(CO)cc21 | -0.522 | -0.952 | -0.574 | -0.679 | -0.173 | -1.19 | -0.626 (inactive) | -0.696 | -0.868 | -0.291 (inactive)
C[C@]12C(=O)N(CCO)[C@@H]3C(=O)N(c4ccc(Cl)cc4)CC=CC31O[C@@H]1/C=C\CCCOC(=O)C12 (stereo not given in full) | 0.614 | 1.38 | 0.488 | 0.971 | -0.966 | -0.646 | -0.766 (inactive) | -0.129 | 1.61 | -1.3 (inactive)
[N-]=[N+]=NCc1ccccc1C[C@]1(C(=O)N2CCCCC2)COC(c2ccc(OCCCO)cc2)=N1 | 0.139 | -0.288 | -0.689 | -3.54 | -4.52 | -0.792 | 0.607 (inactive) | -1.22 | -1.98 | 0.898 (inactive)
COC(=O)C1=CC(c2ccc(CO)cc2)=CC(C2CC2)N(Cc2cc3c(cc2Br)OCO3)C=C1C(=O)OC (stereo not given) | -0.0232 | 0.679 | 0.522 | -0.785 | -2.39 | 0.733 | 0.278 (inactive) | -0.563 | -1.34 | -1.15 (inactive)
CC(C)N1CC=CC23O[C@@H]4/C=C\CCCOC(=O)C4[C@H]2C(=O)N(C(C)CO)[C@@H]3C1=O (stereo not given in full) | 0.0513 | 0.512 | -0.145 | 0.967 | 0.629 | 0.412 | -1.54 (inactive) | 0.0317 | -1.08 | 0.753 (inactive)
COCCCNC(=O)[C@@]1(Cc2ccccc2I)c2ccccc2C(=O)N(Cc2ccccc2OC)[C@H]1c1ccc(CO)cc1 | 0.0588 | -0.188 | -0.387 | -0.686 | -1.58 | 1.44 | -0.217 (inactive) | -0.533 | -0.151 | -0.113 (inactive)
CC1CC/C=C\[C@H]2OC34C=CCN(C(C)C)C(=O)[C@H]3N(C(C)CO)C(=O)[C@@H]4C2C(=O)O1 (stereo not given in full) | -0.784 | 0.534 | 0.517 | -0.245 | 0.819 | 0.674 | 0.164 (inactive) | 0.851 | -0.869 | 0.574 (inactive)
CC(C)(C)OC(=O)CC[C@@]1(C(N)=O)N=C(c2ccc(OCCCO)cc2)O[C@@H]1c1ccccc1CN=[N+]=[N-] | 0.105 | -0.288 | 0.886 | 0.0855 | 0.116 | -1.08 | -0.216 (inactive) | 0.698 | -0.829 | 0.112 (inactive)
COCCOC(=O)N1C(=O)[C@@]2(c3cc(C#CCC(C(=O)OC)C(=O)OC)ccc31)[C@H](C(=O)N1CCc3cc(OC)c(OC)cc3C1)[C@H]1C(=O)O[C@H](c3ccccc3)[C@H](c3ccccc3)N1[C@@H]2c1ccccc1OCCO | 0.184 | 0.964 | -0.717 | -2.22 | -0.619 | 0.543 | 1.14 (inactive) | -0.946 | -1.05 | 0.853 (inactive)
COc1cc(CO)cc(I)c1O[C@H]1C=C(C(=O)NCCO)C[C@@H](N(CCN2CCOCC2)C(=O)C2CCCO2)[C@@H]1O (stereo not given in full) | 1.51 | -0.786 | 0.315 | 0.605 | -0.984 | 1.68 | -0.526 (inactive) | 0.385 | -0.1 | -0.0953 (inactive)
CCN1C(=O)C2CC(=O)C3C(CN(S(=O)(=O)c4ccc(C)cc4)C3c3ccc(C)cc3)C2C1=O (stereo not given) | 0.159 | -0.902 | 0.118 | 1.03 | 0.0667 | -0.167 | -0.00388 (inactive) | -0.129 | -1.25 | -0.064 (inactive)
CC[C@@H](O[Si](C#C[Si](C(C)C)(C(C)C)C(C)C)(C(C)C)C(C)C)c1cn(Cc2cccc(Cl)c2)nn1 | -0.163 | -1.25 | 0.0222 | 0.534 | 0.0929 | 0.0106 | -0.00161 (inactive) | 0.0677 | -1.25 | 0.359 (inactive)
C=CC[C@H](O)c1ccc(O)c(F)c1 | -0.402 | 0.329 | -0.821 | -0.229 | -0.426 | -0.737 | 0.083 (inactive) | -0.153 | 0.384 | -0.396 (inactive)
CCOC(=O)C[C@H]1[C@H](OC(=O)c2cc3ccccc3oc2=O)[C@@H](NC(=O)Cc2ccc(OC)cc2)c2cc(OCCCO)ccc2N1C(=O)Cc1ccc(OC)cc1 | 1.16 | 1.68 | 0.37 | 0.789 | 0.148 | 0.164 | -0.3 (inactive) | 0.301 | -0.985 | 0.551 (inactive)
CCCCCN1CC=CC23O[C@@H]4/C=C\CCCOC(=O)C4[C@H]2C(=O)N(CCO)[C@@H]3C1=O (stereo not given in full) | 0.415 | 1.64 | 0.0134 | 1.59 | 0.218 | -0.242 | -0.428 (inactive) | 0.699 | -0.307 | -0.231 (inactive)
CC(C)N1C(=O)[C@@]2(Cc3ccccc31)c1ccccc1C(=O)N(Cc1ccccc1)[C@H]2c1ccc(CO)cc1 | -0.128 | 0.0609 | -0.112 | -0.436 | -0.617 | -0.0756 | -0.0814 (inactive) | 0.122 | 0.687 | 0.247 (inactive)
